Legend:
[1] = molecular target: Sphingosine kinase 1 (Homo sapiens) (UniProt Q9NYA1); settings: at 1 µM;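 also: mean SPHK1 inhibition value reported from the GSK PKIS kinase panel screen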
[2] = molecular target: T1, Sphingosine kinase 2 (Homo sapiens) (UniProt Q9NRA0); settings: at 0.1 µM
T1 sequence (whole entry): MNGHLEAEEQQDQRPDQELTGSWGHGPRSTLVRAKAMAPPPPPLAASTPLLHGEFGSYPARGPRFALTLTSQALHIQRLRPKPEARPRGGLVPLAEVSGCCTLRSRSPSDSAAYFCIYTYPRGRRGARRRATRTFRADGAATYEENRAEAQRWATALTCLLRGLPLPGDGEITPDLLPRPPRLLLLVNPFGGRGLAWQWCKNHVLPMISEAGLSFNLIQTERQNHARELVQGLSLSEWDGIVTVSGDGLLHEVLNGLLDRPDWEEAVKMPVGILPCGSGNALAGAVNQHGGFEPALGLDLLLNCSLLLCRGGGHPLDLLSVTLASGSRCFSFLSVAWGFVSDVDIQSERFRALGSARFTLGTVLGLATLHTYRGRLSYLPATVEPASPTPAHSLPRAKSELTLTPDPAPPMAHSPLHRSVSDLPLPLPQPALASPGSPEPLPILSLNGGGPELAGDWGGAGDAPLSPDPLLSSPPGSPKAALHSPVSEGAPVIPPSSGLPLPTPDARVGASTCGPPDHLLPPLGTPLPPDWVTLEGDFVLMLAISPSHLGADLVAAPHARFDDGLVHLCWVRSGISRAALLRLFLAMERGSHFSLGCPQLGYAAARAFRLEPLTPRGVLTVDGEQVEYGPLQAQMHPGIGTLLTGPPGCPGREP

[3] = molecular target: T1, Sphingosine kinase 2 (Homo sapiens); settings: at 1 µM
[4] = molecular target: Casein kinase II subunit alpha (Homo sapiens) (UniProt P68400); settings: at 0.1 µM
Casein kinase II subunit alpha (Homo sapiens), sequence (P68400 whole entry, looked up): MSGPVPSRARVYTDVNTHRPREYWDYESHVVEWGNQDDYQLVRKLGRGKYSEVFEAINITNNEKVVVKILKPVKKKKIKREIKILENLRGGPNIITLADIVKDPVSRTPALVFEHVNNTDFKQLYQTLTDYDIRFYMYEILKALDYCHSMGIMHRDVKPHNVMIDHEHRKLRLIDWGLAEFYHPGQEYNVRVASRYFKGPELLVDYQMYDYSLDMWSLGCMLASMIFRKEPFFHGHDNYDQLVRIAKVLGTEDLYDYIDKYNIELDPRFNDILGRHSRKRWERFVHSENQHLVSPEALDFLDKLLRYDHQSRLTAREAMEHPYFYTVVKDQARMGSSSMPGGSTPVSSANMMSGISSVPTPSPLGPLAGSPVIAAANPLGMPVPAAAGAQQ

[5] = molecular target: Casein kinase II subunit alpha (Homo sapiens) (UniProt P68400); settings: at 1 µM
[6] = molecular target: T2, Inhibitor of nuclear factor kappa-B kinase subunit alpha (Homo sapiens) (UniProt O15111); settings: at 0.1 µM
T2 sequence (whole entry): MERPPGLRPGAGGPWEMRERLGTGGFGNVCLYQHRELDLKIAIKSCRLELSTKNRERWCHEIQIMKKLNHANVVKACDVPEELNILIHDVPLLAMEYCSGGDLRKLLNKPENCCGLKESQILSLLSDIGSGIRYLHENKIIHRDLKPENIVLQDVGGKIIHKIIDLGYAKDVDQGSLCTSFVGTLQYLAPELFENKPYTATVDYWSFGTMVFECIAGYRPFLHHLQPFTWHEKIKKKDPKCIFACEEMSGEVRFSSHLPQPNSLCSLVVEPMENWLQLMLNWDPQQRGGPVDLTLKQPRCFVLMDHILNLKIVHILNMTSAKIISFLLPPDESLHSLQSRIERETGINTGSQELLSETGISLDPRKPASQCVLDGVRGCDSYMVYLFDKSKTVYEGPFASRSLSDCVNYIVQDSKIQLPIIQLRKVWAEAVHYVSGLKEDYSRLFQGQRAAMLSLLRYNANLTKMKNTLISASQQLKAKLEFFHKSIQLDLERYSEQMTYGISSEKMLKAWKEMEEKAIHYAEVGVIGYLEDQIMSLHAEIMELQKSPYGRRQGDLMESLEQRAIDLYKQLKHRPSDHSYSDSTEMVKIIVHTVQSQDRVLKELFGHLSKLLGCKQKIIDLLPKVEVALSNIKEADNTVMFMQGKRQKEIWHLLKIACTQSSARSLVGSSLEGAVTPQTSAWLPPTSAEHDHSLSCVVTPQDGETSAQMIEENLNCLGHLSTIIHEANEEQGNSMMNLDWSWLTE

[7] = molecular target: T2, Inhibitor of nuclear factor kappa-B kinase subunit alpha (Homo sapiens); settings: at 1 µM
[8] = molecular target: T3, Inhibitor of nuclear factor kappa-B kinase subunit beta (Homo sapiens) (UniProt O14920); settings: at 0.1 µM
T3 sequence (whole entry): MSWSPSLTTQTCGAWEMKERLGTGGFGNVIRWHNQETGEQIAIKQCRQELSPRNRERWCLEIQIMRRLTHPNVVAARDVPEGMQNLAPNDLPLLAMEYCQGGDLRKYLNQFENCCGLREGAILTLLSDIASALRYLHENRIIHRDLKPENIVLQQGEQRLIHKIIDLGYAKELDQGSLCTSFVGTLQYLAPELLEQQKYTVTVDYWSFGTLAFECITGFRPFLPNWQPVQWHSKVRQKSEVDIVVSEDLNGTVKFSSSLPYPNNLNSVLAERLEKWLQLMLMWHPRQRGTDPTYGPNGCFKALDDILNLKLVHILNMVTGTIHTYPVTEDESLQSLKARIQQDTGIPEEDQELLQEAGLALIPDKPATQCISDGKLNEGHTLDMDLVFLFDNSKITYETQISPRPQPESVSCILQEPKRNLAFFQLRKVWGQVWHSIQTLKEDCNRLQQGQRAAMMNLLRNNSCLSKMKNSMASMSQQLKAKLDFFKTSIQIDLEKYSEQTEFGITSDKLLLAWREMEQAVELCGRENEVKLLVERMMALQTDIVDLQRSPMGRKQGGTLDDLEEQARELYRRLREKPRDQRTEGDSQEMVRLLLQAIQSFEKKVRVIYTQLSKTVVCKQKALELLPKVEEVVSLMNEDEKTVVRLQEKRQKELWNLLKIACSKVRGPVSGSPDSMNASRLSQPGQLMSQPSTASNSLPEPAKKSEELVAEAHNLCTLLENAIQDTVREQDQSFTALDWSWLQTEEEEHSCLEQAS

[9] = molecular target: T3, Inhibitor of nuclear factor kappa-B kinase subunit beta (Homo sapiens); settings: at 1 µM
[10] = molecular target: T4, Inhibitor of nuclear factor kappa-B kinase subunit epsilon (Homo sapiens) (UniProt Q14164); settings: at 0.1 µM
T4 sequence (whole entry): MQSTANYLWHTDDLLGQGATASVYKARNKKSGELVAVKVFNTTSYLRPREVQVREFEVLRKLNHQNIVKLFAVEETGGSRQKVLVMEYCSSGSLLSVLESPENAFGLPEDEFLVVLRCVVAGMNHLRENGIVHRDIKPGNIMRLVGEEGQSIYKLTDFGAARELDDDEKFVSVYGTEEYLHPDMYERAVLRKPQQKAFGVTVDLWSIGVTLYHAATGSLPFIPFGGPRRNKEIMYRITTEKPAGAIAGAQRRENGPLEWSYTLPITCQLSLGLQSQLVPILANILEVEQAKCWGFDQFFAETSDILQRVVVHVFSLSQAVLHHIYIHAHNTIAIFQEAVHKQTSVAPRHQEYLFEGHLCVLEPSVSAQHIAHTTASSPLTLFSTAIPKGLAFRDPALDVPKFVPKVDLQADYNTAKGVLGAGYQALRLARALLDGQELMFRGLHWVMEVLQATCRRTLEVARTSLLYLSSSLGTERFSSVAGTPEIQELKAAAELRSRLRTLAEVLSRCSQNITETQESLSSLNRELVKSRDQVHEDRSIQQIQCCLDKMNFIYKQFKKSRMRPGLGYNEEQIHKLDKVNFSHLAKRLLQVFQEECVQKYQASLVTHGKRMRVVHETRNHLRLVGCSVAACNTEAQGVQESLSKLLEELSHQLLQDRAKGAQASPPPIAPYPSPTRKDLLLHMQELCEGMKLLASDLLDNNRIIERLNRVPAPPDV

[11] = molecular target: T4, Inhibitor of nuclear factor kappa-B kinase subunit epsilon (Homo sapiens); settings: at 1 µM
[12] = molecular target: T5, Serine/threonine-protein kinase Nek1 (Homo sapiens) (UniProt Q96PY6); settings: at 0.1 µM
T5 sequence (whole entry): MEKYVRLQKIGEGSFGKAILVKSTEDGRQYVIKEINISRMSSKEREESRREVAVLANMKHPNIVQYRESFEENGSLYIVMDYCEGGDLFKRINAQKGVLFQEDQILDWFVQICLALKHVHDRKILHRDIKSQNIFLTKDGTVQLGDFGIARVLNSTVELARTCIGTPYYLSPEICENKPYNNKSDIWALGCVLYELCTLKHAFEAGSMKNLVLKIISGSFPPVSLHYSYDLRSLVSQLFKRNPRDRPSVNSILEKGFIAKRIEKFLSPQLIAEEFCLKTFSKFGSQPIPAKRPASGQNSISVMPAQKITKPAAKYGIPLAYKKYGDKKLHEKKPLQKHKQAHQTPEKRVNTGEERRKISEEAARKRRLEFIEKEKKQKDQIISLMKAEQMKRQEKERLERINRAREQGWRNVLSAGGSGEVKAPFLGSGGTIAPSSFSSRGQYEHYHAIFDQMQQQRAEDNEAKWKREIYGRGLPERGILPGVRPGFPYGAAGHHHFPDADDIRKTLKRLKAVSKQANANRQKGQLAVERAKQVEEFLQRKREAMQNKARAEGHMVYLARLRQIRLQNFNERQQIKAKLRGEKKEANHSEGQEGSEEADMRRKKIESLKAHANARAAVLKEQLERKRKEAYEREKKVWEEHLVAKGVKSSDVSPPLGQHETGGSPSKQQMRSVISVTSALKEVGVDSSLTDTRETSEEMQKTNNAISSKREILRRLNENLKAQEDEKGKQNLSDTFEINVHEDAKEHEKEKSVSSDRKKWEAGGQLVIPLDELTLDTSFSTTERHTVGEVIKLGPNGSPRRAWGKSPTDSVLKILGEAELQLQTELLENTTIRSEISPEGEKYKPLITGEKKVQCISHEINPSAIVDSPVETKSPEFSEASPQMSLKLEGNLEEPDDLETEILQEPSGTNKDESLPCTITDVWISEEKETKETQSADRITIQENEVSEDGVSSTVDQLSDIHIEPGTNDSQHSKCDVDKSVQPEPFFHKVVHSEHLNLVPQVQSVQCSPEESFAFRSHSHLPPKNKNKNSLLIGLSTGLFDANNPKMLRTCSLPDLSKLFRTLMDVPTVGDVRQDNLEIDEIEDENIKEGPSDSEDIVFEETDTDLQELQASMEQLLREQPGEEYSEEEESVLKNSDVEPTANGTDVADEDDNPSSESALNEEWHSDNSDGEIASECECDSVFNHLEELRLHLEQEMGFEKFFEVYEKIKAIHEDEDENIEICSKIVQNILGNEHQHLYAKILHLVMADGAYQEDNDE

[13] = molecular target: T5, Serine/threonine-protein kinase Nek1 (Homo sapiens); settings: at 1 µM
[14] = molecular target: T6, Serine/threonine-protein kinase Nek2 (Homo sapiens) (UniProt P51955); settings: at 0.1 µM
T6 sequence (whole entry): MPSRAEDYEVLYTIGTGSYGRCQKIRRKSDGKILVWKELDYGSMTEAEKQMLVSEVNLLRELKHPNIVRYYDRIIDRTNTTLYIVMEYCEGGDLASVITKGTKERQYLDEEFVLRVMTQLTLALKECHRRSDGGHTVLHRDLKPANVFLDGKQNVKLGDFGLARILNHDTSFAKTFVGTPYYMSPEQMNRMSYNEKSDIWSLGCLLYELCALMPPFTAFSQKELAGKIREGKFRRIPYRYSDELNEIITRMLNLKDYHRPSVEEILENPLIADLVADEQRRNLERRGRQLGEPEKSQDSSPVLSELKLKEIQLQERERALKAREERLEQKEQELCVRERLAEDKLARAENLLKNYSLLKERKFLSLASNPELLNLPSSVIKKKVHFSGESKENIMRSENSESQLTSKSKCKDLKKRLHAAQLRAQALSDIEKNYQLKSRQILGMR

[15] = molecular target: T6, Serine/threonine-protein kinase Nek2 (Homo sapiens); settings: at 1 µM
[16] = molecular target: Serine/threonine-protein kinase Nek6 (Homo sapiens) (UniProt Q9HC98); settings: at 0.1 µM
Serine/threonine-protein kinase Nek6 (Homo sapiens), sequence (Q9HC98 whole entry): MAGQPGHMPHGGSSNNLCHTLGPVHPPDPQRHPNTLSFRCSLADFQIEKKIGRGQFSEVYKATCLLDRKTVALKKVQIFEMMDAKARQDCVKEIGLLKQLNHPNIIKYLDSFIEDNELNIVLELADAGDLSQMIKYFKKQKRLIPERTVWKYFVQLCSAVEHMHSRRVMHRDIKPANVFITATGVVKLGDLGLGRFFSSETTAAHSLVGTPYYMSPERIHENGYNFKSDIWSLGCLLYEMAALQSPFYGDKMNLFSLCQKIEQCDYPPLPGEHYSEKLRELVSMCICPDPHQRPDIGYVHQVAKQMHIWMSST

[17] = molecular target: Serine/threonine-protein kinase Nek6 (Homo sapiens) (UniProt Q9HC98); settings: at 1 µM
[18] = molecular target: Serine/threonine-protein kinase Nek7 (Homo sapiens) (UniProt Q8TDX7); settings: at 0.1 µM
Serine/threonine-protein kinase Nek7 (Homo sapiens), sequence (Q8TDX7 whole entry, looked up): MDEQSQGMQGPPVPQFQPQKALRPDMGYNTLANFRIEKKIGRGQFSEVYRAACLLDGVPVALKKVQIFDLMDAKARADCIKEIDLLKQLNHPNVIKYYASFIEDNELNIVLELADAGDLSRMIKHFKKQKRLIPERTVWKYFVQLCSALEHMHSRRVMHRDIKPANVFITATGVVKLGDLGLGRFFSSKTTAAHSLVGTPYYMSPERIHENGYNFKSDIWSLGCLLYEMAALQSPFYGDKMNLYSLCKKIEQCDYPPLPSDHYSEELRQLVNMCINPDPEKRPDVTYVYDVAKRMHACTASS

[19] = molecular target: Serine/threonine-protein kinase Nek7 (Homo sapiens) (UniProt Q8TDX7); settings: at 1 µM
[20] = molecular target: T7, Serine/threonine-protein kinase Nek9 (Homo sapiens) (UniProt Q8TD19); settings: at 0.1 µM;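 also: reported value is the mean percent inhibition of NEK9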
T7 sequence (whole entry): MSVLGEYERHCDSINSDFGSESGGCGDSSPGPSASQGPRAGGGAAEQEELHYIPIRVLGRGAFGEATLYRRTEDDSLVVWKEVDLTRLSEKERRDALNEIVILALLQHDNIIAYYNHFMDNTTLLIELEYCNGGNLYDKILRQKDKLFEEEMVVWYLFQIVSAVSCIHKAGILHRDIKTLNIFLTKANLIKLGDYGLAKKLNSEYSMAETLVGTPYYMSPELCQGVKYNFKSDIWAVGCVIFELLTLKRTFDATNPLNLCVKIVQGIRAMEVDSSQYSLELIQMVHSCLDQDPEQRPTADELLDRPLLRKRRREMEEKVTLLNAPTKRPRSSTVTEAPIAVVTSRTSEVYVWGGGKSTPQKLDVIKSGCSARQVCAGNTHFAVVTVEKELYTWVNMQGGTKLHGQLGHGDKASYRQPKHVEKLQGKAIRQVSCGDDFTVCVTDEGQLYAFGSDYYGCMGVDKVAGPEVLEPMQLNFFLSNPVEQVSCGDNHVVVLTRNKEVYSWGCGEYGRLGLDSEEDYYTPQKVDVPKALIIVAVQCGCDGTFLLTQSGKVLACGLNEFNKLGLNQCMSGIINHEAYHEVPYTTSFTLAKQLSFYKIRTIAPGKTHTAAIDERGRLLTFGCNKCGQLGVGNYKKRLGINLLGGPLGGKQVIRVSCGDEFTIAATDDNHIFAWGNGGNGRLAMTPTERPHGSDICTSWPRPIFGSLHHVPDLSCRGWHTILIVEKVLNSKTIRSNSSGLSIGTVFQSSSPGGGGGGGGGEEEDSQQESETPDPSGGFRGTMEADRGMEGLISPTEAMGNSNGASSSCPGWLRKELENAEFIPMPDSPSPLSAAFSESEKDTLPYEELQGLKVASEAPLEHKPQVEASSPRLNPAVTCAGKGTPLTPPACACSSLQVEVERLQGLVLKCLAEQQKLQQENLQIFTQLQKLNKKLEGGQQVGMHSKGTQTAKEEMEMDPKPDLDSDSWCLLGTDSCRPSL

Sphingosine kinase 1 (Homo sapiens), sequence (Q9NYA1 whole entry): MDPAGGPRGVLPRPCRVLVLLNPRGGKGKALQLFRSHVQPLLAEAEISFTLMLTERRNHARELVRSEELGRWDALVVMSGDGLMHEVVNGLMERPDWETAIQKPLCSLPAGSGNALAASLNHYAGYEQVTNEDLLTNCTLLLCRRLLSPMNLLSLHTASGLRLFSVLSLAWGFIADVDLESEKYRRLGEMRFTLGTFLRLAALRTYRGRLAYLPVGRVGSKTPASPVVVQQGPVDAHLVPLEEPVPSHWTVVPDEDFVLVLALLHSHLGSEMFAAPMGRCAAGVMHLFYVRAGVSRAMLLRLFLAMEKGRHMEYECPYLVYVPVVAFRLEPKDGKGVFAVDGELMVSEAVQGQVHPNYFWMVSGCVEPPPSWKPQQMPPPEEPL

Structure (SMILES): CN(C)c1cc2c(Nc3ccc4c(cnn4Cc4ccccc4)c3)ncnc2cn1
- inhibition [1]: -2%
- inhibition [2]: -0.22%
- inhibition [3]: -1.13%
- inhibition [4]: 1.2%
- inhibition [5]: -0.12%
- inhibition [6]: 3.64%
- inhibition [7]: 8.41%
- inhibition [8]: 3.68%
- inhibition [9]: 3.14%
- inhibition [10]: 3.9%
- inhibition [11]: 3.38%
- inhibition [12]: 0.59%
- inhibition [13]: 2.49%
- inhibition [14]: 3.29%
- inhibition [15]: 3.45%
- inhibition [16]: 0.57%
- inhibition [17]: 2.34%
- inhibition [18]: 1.52%
- inhibition [19]: 1.66%
- inhibition [20]: 6.89%

From ChEMBL document CHEMBL1961873, “Compounds: GSK PKIS; Assays: Nanosyn kinase panel” (2012)
